# Screening results (PubChem)
# Most compounds without a hit are left out; they make up all but 6.3% or so of the library.
# TIM10 inh – growth inhibitors of TIM10 yeast strain. AID 463195. hit rate 1.4% among 330,000. inhibition, % at 10 µM. S. cerevisiae TIM10 strain growth, BacTiter-Glo luminescence, 24 h;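 active = inhibition of 40% or more at the single tested concentration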;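 also: wild-type TIM10 isogenic control strain grown at permissive 25 °C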
# tim10-1 inh – growth inhibitors of tim10-1 mutant yeast. S. cerevisiae tim10-1 ts strain growth, BacTiter-Glo, 24 h. inhibition, % at 20 µM. hit rate 2.2% among 330,000. AID 463190;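 active = inhibition of at least 40%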;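 also: mutant grown at 25 °C; 0% = DMSO wells with yeast and 100% = wells holding no yeast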
# MPTP block – permeability transition pore inhibition; isolated mouse mitochondria, Ca2+ swelling absorbance, 30 min; inhibition, % at 10 µM; hit rate 1.4% among 360,000; AID 602449;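 active = inhibition of 50% or more, scaled per plate between neutral and stimulator controls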;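 also: 0% = DMSO wells given calcium and 100% = 1 mM EGTA wells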
# Mdm2-MdmX inh – disrupts the human Mdm2-MdmX interaction; AID 485346; inhibition, % at 8 µM; hit rate 3% among 330,000; SaOS-2 split-luciferase Mdm2/MdmX complementation, luminescence; O15151+Q00987;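 active = inhibition of at least 50% at 8 µM in the primary screen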
# tim23-1 inh – growth inhibitors of tim23-1 mutant yeast | S. cerevisiae tim23-1 growth, BacTiter-Glo luminescence, 24 h | inhibition, % at 20 µM | hit rate 1.3% among 330,000 | AID 463212;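 active = growth inhibition of the mutant yeast at or above 50%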;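 also: temperature-sensitive mutant grown at 25 °C; plate controls were DMSO-treated mutant yeast for no effect and medium wells lacking yeast for full effect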
# tim10-1 confirm – tim10-1 yeast growth inhibition, confirmed; shares compounds with tim10-1 inh; S. cerevisiae tim10-1 ts strain growth, BacTiter-Glo, 24 h; inhibition, % at 20 µM; hit rate 56% among 7,400; AID 463213;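 active = inhibition of yeast growth at or above a set limit in either of two repeat tests at 20 µM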;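 also: tim10-1 mutant grown at permissive 25 °C to find synthetic lethal compounds; 0% = DMSO yeast wells and 100% = medium wells without yeast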
# TIM10 conf – TIM10 yeast growth inhibition, confirmed. inhibition, % at 10 µM. S. cerevisiae tim10 strain growth, BacTiter-Glo luminescence, 24 h. shares compounds with TIM10 inh. hit rate 63% among 4,600;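 active = inhibition of yeast growth at or above a set limit in either of two replicates at 10 µM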;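 also: this counterscreen used the strain with wild-type TIM10; 0% = yeast with DMSO and 100% = medium wells lacking yeast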
# tim23-1 conf – confirmation of tim23-1 mutant yeast growth inhibitors. AID 463218. inhibition, % at 20 µM. hit rate 83% among 4,400. S. cerevisiae tim23-1 growth, BacTiter-Glo luminescence, 24 h. shares compounds with tim23-1 inh;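 active = inhibition above about 39% in either of two replicate wells at 20 µM, limit read from the data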;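 also: temperature-sensitive tim23-1 mutant grown at 25 °C; 0% = DMSO wells with yeast and 100% = medium wells without yeast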
# * marks the source's active call; other numbers are inactive results; . = not tested or not shown.
SMILES,TIM10 inh,tim10-1 inh,MPTP block,Mdm2-MdmX inh,tim23-1 inh,tim10-1 confirm,TIM10 conf,tim23-1 conf
COc1ccc(C2=Nn3c(nnc3-c3ccncc3)SC2)cc1OC,18.9,16.7,-0.9,38.1,13.5,.,.,.
NNC(=O)c1[nH]c(-c2ccccc2)cc1-c1ccccc1,40.6*,56.8*,-0.7,25.1,53.4*,44.4*,21.2,45.8*
COCc1cccc(-c2csc(C(C)(O)c3ccccc3)n2)c1 (stereo unspecified),.,.,-0.3,.,.,.,.,.
Nc1cc(-c2ccc(OC(F)(F)F)cc2)nn1-c1ccc(Cl)c(Cl)c1,9.4,46.5*,25.4,0.1,57.0*,62.5*,.,61.0*
O=C(Nc1nnc(Cc2ccccc2)s1)c1ccco1,33.8,50.3*,-1.0,1.9,54.2*,29.2*,.,42.7*
OC(CN1CCN(c2ccccn2)CC1)Cn1c2ccc(Cl)cc2c2cc(Cl)ccc21 (stereo unspecified),-28.4,47.2*,4.9,38.7,54.9*,20.9,.,-39.5
Cc1ccc(/C(N)=N/OC(=O)CCC2CCCCC2)cc1,83.0*,59.8*,-1.5,-27.5,77.5*,43.5*,81.8*,70.5*
O=C(Nc1ccc(N2CCN(C(=O)c3ccccc3)CC2)cc1)c1ccc([N+](=O)[O-])o1,.,.,2.1,.,.,.,.,.
CN(Cc1ccccc1)c1nc(CN2CCOCC2)nc2scc(-c3ccccc3)c12,54.6*,47.4*,0.8,-2.0,64.8*,41.5*,39.6*,60.8*
COc1ncnc2c1oc1nc(CC(C)C)c3c(c12)CCCC3,.,.,0.4,.,.,.,.,.
Cc1ccc([N+](=O)[O-])cc1NC(=O)c1cccnc1,-7.5,-1.8,-0.9,6.6,3.1,.,.,.
Cn1cc(CN2CCN(c3ccc(Cl)cn3)CC2)c(-c2ccccc2F)n1,-5.6,4.7,2.7,8.8,18.3,.,.,.
FC(F)C(F)(F)c1cc(-c2ccc(Cl)cc2)n[nH]1,21.9,51.5*,47.4,11.6,52.3*,41.8*,.,41.5*
O=C(N[C@H](CO)c1ccccc1)[C@H]1O[C@@H](n2ccc(=O)[nH]c2=O)[C@H](O)[C@@H]1O,.,.,-0.7,.,.,.,.,.
CC(C)(C)OC(=O)N/N=C\c1ccc([N+](=O)[O-])s1,58.1*,75.5*,0.4,-13.6,78.0*,49.5*,70.7*,63.9*
O=[N+]([O-])c1cccc(CON=Cc2cc(Cl)ccc2O)c1,.,.,40.1,.,.,.,.,.
Cc1cccc(CNC(=O)C2CCC(=O)N(CCCc3ccccc3)C2)c1 (stereo unspecified),.,.,1.2,.,.,.,.,.
O=C(Nc1ccccc1)Nc1nc(-c2ccc(F)c(F)c2)cs1,3.3,-4.1,28.4,28.9,-5.5,.,.,.
COc1ccc(C2C3C=CCC(c4cccc(-c5ccc(C)cc5)c4)C3C(=O)N2Cc2ccccc2)cc1Cl (stereo unspecified),55.8*,45.7*,0.1,33.0,53.0*,40.2*,22.2,53.5*
Cc1ccc(S(=O)(=O)c2c(C)nn(C(C)(C)C)c2OC(=O)c2ccco2)cc1,31.0,46.5*,0.4,9.2,64.4*,31.6*,.,46.5*
CNC(=S)/N=C/NOCc1c(Cl)cccc1Cl,52.8*,62.8*,0.7,7.1,53.7*,54.8*,54.2*,59.5*
COc1ccc(-c2ccc(SCC(=O)Nc3nnc(C)s3)nn2)cc1,-4.7,-11.4,-0.4,-13.0,-2.3,.,.,.
O=C(/C=C\c1cccs1)c1c(O)ccc2ccc(=O)oc12,75.3*,75.3*,1.6,20.5,78.0*,80.8*,74.7*,68.8*
CC(C)(C)OC(=O)N(Cc1ccccc1)Cc1cccc(OCc2cccc(NC(=O)c3ccccc3)c2)c1,.,.,1.1,.,.,.,.,.
Cc1cn([C@H]2C[C@H](O)[C@@H](CNS(=O)(=O)N3CCCC3)O2)c(=O)[nH]c1=O,.,.,-0.3,.,.,.,.,.
C/C(N)=C(/C#N)C(=O)CSc1nc2cc(Cl)ccc2s1,43.8*,50.1*,1.5,-44.6,54.5*,46.1*,37.4*,55.8*
O=[N+]([O-])c1cc(-c2nc(-c3ccncc3)no2)cc([N+](=O)[O-])c1,68.5*,76.1*,1.7,-5.7,72.2*,66.9*,-17.3,81.2*
Cc1ccc(N2C(=O)c3ccc(N)cc3C2=O)cc1C,33.8,42.5*,0.8,22.5,51.5*,36.4*,.,43.0*
CCCCCCCCNC(=O)/C(C#N)=C/c1ccccc1[N+](=O)[O-],63.9*,50.4*,2.2,5.2,83.3*,23.4,69.8*,46.9*
